In PubChem BioAssay (NCI):
About 83,000 compounds went through this panel and 20% of them were active in at least one assay; those are over-represented in the sample as a whole.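 Testing used 96-well plates and a 48-hour single-concentration exposure. Example: -40 means 40% of the starting cells died.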 Unmarked numbers belong to inactive results. Calls of active or inactive are those of the source. The calls were made as follows: active = growth percent below 10; inactive = the rest.

Key:
Assay in all cases: NCI-60 one-dose screen, 48 h (100 = growth as untreated, 0 = no growth, -100 = all killed)
Conditions in all cases: 10 µM unless noted
NCI-H23 lung = system: NCI-H23 lung
NCI-H226 lung = system: NCI-H226 lung
NCI-H322M lung = system: NCI-H322M lung
NCI-H460 lung = system: NCI-H460 lung
HOP-92 NSCLC = system: HOP-92 NSCLC
NCI-H522 lung = system: NCI-H522 lung
A549/ATCC NSCLC = system: A549/ATCC NSCLC
786-0 renal = system: 786-0 renal
COLO 205 colon = system: COLO 205 colon
DU-145 prostate = system: DU-145 prostate
K-562 leukemia = system: K-562 leukemia
MALME-3M melanoma = system: MALME-3M melanoma
MDA-MB-231 breast = system: MDA-MB-231 breast
RXF 393 renal = system: RXF 393 renal
SF-268 CNS = system: SF-268 CNS
SF-295 CNS = system: SF-295 CNS
SF-539 CNS = system: SF-539 CNS
UACC-257 melanoma = system: UACC-257 melanoma
M14 melanoma = system: M14 melanoma
HOP-62 NSCLC = system: HOP-62 NSCLC

Row | Structure (SMILES) | growth (NCI-H23 lung) | growth (NCI-H226 lung) | growth (NCI-H322M lung) | growth (NCI-H460 lung) | growth (HOP-92 NSCLC) | growth (NCI-H522 lung) | growth (A549/ATCC NSCLC) | growth (786-0 renal) | growth (COLO 205 colon) | growth (DU-145 prostate) | growth (K-562 leukemia) | growth (MALME-3M melanoma) | growth (MDA-MB-231 breast) | growth (RXF 393 renal) | growth (SF-268 CNS) | growth (SF-295 CNS) | growth (SF-539 CNS) | growth (UACC-257 melanoma) | growth (M14 melanoma) | growth (HOP-62 NSCLC)
1 | C=C1CCC[C@]2(C)CCC[C@H](C)[C@@H](OC(C)=O)[C@@H]3OC(=O)C(=C)[C@@H]3C[C@H]1O2 | 74.5% | 78.6% | 99% | 74.7% | 24% | -6.33% (active) | 83.3% | 91.3% | 103% | 85.5% | 61.7% | 97.9% | 70.7% | 70.1% | 88.7% | 80.2% | 88.2% | 74.3% | 83.2% | –
2 | COc1cccc(/C=C2\Oc3cc(OCCCN4CCCC4)ccc3C2=O)c1OC | 96.8% | 86% | 92.8% | 96.2% | 91.2% | 91.5% | 97.2% | 98.5% | 105% | 106% | 73% | 94% | 97.2% | 93.1% | 91.9% | 97.4% | 94.6% | 99.3% | 91.5% | –
3 | COc1ccc(Nc2nc(N)nc3c2CCN(Cc2ccc(OC)cc2OC)C3=O)cc1 | 73.1% | 88% | 71.1% | 67.8% | 7.69% (active) | 89.3% | 85.6% | 72.1% | 110% | 88.6% | 72.7% | 80.8% | 84.7% | 81.6% | 87.3% | 57.1% | 63.5% | 88.3% | 64.6% | –
4 | COc1ccc(-c2cnnn2-c2nonc2-n2cccc2)cc1OC | 67.8% | 88.8% | 96.8% | 40.7% | 72% | 27.4% | 47.2% | 88.3% | 44.4% | 80.9% | 3.29% (active) | 25.1% | 65.7% | 75.6% | 71.8% | – | – | 79.6% | 39.9% | –
5 | COc1ccc(C2C=C(c3ccc(OC)c(OC)c3)N=C3SC=C(C)N32)c(Br)c1 (stereo not given) | 99.2% | 99.2% | 95.8% | 105% | 156% | 96.7% | 103% | 111% | 108% | 109% | 96.5% | 99% | 112% | 106% | 105% | – | 93.6% | 117% | 101% | –
6 | COc1cc(/C=C/C(=O)N2CCN(C(=O)/C=C/c3cc(OC)c(OC)c(OC)c3)CC2)cc(OC)c1OC | 104% | 100% | 113% | 104% | 99.7% | 87.5% | 105% | 96.8% | 109% | 109% | 98.7% | 127% | 82.7% | 121% | 118% | 122% | 103% | 94.3% | 97.1% | –
7 | C=C(C)[C@@H]1CC[C@]2(C(=O)O)CC[C@]3(C)[C@H](CC[C@@H]4[C@@]5(C)C[C@@H](CC#Cc6ccc(C(F)(F)F)cc6)[C@H](O)C(C)(C)[C@@H]5CC[C@]43C)[C@@H]12 | 2.55% (active) | 3.81% (active) | 35.2% | 15.1% | -16.9% (active) | -19.1% (active) | 10.3% | 19.2% | 21.1% | 22.6% | 7.68% (active) | -43.3% (active) | -10% (active) | -34.4% (active) | 12.6% | -21.6% (active) | -59.5% (active) | 7.33% (active) | -51.7% (active) | –
8 | Cn1ccc(=O)c(S(N)(=O)=O)c1 | 95.6% | 108% | – | 102% | 89.3% | 96.2% | 99.7% | 103% | 117% | 119% | 93.4% | 95.5% | 101% | 85.8% | 100% | 102% | 103% | 109% | – | 92.4%
9 | CC(C)CSc1nc(NN)c(C#N)c(-c2ccc(F)cc2)n1 | 70.4% | 80.3% | 74.9% | 52.1% | 105% | 63.2% | 77.1% | 85.9% | 97.1% | 66.5% | 58.8% | 95.5% | 86.8% | 79.3% | 62.6% | 44.7% | 65.9% | 105% | 78.9% | –
10 | COc1cccc(CC(C)=C(c2ccc(OCCN(C)C)cc2)c2ccc(OCCN(C)C)cc2)c1 | 70% | 31.3% | 1.04% (active) | -64.9% (active) | 10.2% | – | -21.7% (active) | -91% (active) | -70.5% (active) | 22.1% | -61.4% (active) | -93% (active) | -75.4% (active) | -62.6% (active) | -32.9% (active) | 22.8% | -93.1% (active) | -74.5% (active) | -80.5% (active) | –
11 | Cn1ncc2c(Sc3ccc(Cl)cc3)ncnc21 | 93.6% | 108% | – | 92.9% | 25.8% | 21.4% | 93.1% | 98.8% | 90.8% | 83% | 78.1% | 69.9% | 98.6% | 117% | 57.8% | 96.8% | 92.2% | 103% | 103% | 111%
12 | O=C(NCc1cn(Cc2cccc(Oc3ccccc3)c2)nn1)c1cccnc1Nc1ccc(F)cc1 | 69.4% | 88.5% | – | 34.4% | 114% | 31.3% | 59.5% | 69.8% | 70.7% | 63.6% | – | 67.5% | 42.2% | 65.9% | 67.7% | 50.7% | 62.6% | 76.8% | 48.1% | 59.3%
13 | COc1ccc2c(c1)[nH]c(=O)c1c3cccc(F)c3cn21 | 46.8% | 45.3% | – | 7.94% (active) | 69.4% | -4.04% (active) | 12.1% | 44.3% | -20.8% (active) | 9.01% (active) | 36.4% | 50.9% | 27.7% | -26.9% (active) | 18% | -32.1% (active) | 22.8% | 44.8% | 40.4% | 53.1%
14 | CCN(CC)CCC(CNc1ccnc2cc(Cl)ccc12)c1ccccc1 (stereo not given) | 80.3% | 63% | – | 67.7% | 21.1% | 18% | 70.4% | 69.8% | -39% (active) | 89.4% | 2.5% (active) | -47.1% (active) | 43% | -21% (active) | 78.3% | -21.4% (active) | -15.2% (active) | -78.2% (active) | -83.9% (active) | 78.4%
15 | COc1ccc(-c2c(N)n[nH]c2-c2cc3c(c(OC)c2OC)OCO3)cc1 | 96.8% | 99.9% | – | 105% | 87.2% | 81.5% | 97.1% | 105% | 101% | 108% | 98.4% | 97.8% | 83.7% | 108% | 99.1% | 102% | 93.1% | 98.7% | 101% | 101%
16 | COc1ccc(-c2nc(SCCC(C)C)nc(Nc3ccc(F)c(Cl)c3)c2C#N)cc1 | 90.2% | 65.8% | – | 24.1% | 101% | 84.5% | 58.9% | 45.4% | 70.8% | 97.7% | 56.2% | 84.2% | 100% | 101% | 83% | 78% | 70.3% | 103% | 95% | 88.7%
17 | O=C1C(Cl)=C(Nc2ccccn2)C(=O)c2ccccc21 | 40.5% | 94.1% | – | 62.6% | 102% | 58.3% | 104% | 111% | 97.6% | -10.9% (active) | 29.6% | -16.4% (active) | 62.1% | 95.3% | 58.8% | 82.9% | 25.4% | -10% (active) | 89.5% | 46.9%
18 | CN1C(=O)N(C)C2C1NN=c1s/c(=C\C=C\c3ccccc3)c(=O)n12 (stereo not given) | 64.3% | 61.9% | – | 23.3% | 63.9% | 38.7% | 52.7% | 71.3% | 42.1% | 69.3% | 20.6% | 62.6% | 65% | 77.7% | 67.2% | 45.7% | 54.8% | 73.4% | 41.5% | 67.3%
19 | Cc1ccc(S(=O)(=O)C2=C3C(=C(c4ccccc4)c4ccccc43)CN(S(=O)(=O)c3ccc(C)cc3)C2)cc1 | 47.1% | 79.1% | – | 63.8% | 3.21% (active) | -45.9% (active) | 70.9% | 5.02% (active) | 71.3% | 68.2% | 18% | 72% | 48.8% | 47.1% | 45.3% | 68.3% | 74.1% | 91% | 70.7% | 88.6%
20 | COc1ccc(OC)c(/C=C2\Oc3cc(OCCCN4CCCC4)ccc3C2=O)c1 | 80.6% | 88.7% | – | 61.3% | 77.6% | 89.6% | 81.2% | 84.2% | 85.6% | 79.6% | -5.23% (active) | 104% | 68.8% | 73.4% | 79.8% | 97.4% | 46% | 40.5% | -2.52% (active) | 95.6%
21 | COc1ccc(-c2ccc(-c3ccc(C(=N)N)s3)s2)cc1Cl | 45.4% | 79.3% | – | -36.5% (active) | 16.5% | 0.287% (active) | -69.8% (active) | 72.3% | -48.4% (active) | 0.775% (active) | -37.4% (active) | 64.3% | -42.3% (active) | -87.5% (active) | 76.8% | 10.8% | 65.7% | 106% | 97.2% | 70.9%
22 | C=C(C)[C@@H]1CC[C@]2(C(=O)N3CCNCC3)CC[C@]3(C)[C@H](CC[C@@H]4[C@@]5(C)C/C(=C/c6ccncc6)C(=O)C(C)(C)[C@@H]5CC[C@]43C)[C@@H]12 | 103% | 95.7% | – | 107% | 95.8% | – | 102% | 108% | 113% | 113% | 97.3% | 114% | 116% | 117% | 103% | 104% | 105% | 104% | 108% | 107%
23 | COc1ccccc1CNCCCN1C(=O)c2ccc3c4c(ccc(c24)C1=O)C(=O)N(CCCNCCCCNCCCN)C3=O | 1.96% (active) | -59.9% (active) | – | -30.2% (active) | 5.16% (active) | -41.7% (active) | -48.2% (active) | 3.83% (active) | -78.9% (active) | -92.6% (active) | -15.1% (active) | -91.8% (active) | 15% | -66.8% (active) | 1.6% (active) | 1.52% (active) | -55.9% (active) | -91.1% (active) | -70.8% (active) | -55.2% (active)
